Entries with a potency or affinity are not part of this list.
The compounds below were run on Staphylococcus aureus. Details: Concentration 20 uM; ASSAY_TEST Inhibition of Bacterial Growth; detection method Absorption (OD600); MEDIA CAMHB; plate type 384well; NBS; CORNING #3640; time 18 hr.
For CC(C)NCC(O)c1cc(O)cc(O)c1 (configuration not stated) [METAPROTERENOL], the Inhibition was -6.69%. In the case of CCc1nn(CCCN2CCN(c3cccc(Cl)c3)CC2)c(=O)n1CCOc1ccccc1.Cl [NEFAZODONE HYDROCHLORIDE], the Inhibition is reported as 6.52%. CN(C)CC/C=C1/c2ccccc2COc2ccc(CC(=O)O)cc21.Cl [OLOPATADINE HYDROCHLORIDE] gave an Inhibition of -18.81%. CN(C)CCOC(c1ccccc1)c1ccccc1.Cl [DIPHENHYDRAMINE HYDROCHLORIDE] showed an Inhibition of -13.43%. CC(C)(C(=O)O)c1ccc(C(O)CCCN2CCC(C(O)(c3ccccc3)c3ccccc3)CC2)cc1.Cl (configuration not stated) [FEXOFENADINE HYDROCHLORIDE] was tested, and the Inhibition was 11.48%. CC1=C(C(=O)O)N2C(=O)[C@@H](NC(=O)[C@H](N)c3ccccc3)[C@H]2SC1.O [CEPHALEXIN] gave an Inhibition of -0.36%. CC(=O)Nc1nnc(S(N)(=O)=O)s1 [ACETAZOLAMIDE] gave an Inhibition of 15.7%. Work on CN(Cc1cnc2nc(N)nc(N)c2n1)c1ccc(C(=O)N[C@@H](CCC(=O)O)C(=O)O)cc1.O yielded an Inhibition of 8.23%. COc1ccc2cc([C@H](C)C(=O)[O-])ccc2c1.[Na+] [NAPROXEN SODIUM] gave an Inhibition of 6.58%. COc1ccc2[nH]c([S+]([O-])Cc3ncc(C)c(OC)c3C)nc2c1 (configuration not stated) [OMEPRAZOLE] gave an Inhibition of 3.38%. Compound CC(N)C12CC3CC(CC(C3)C1)C2.Cl (configuration not stated) [RIMANTADINE HYDROCHLORIDE] has an Inhibition of 6.08%. For CCc1c(C)[nH]c2c1C(=O)C(CN1CCOCC1)CC2.Cl (configuration not stated) [MOLINDONE HYDROCHLORIDE], the Inhibition was -5.38%. In the case of C[C@H]1O[C@@H](O[C@H]2[C@@H](O)C[C@H](O[C@H]3[C@@H](O)C[C@H](O[C@H]4CC[C@@]5(C)[C@H](CC[C@@H]6[C@@H]5C[C@@H](O)[C@]5(C)C(C7=CC(=O)OC7)CC[C@]65O)C4)O[C@@H]3C)O[C@@H]2C)C[C@H](O)[C@@H]1O (some centres not stated), the Inhibition is reported as 15.53%. CC(=O)OCC(=O)[C@@]1(O)CC[C@H]2[C@@H]3CCC4=CC(=O)CC[C@]4(C)[C@H]3[C@@H](O)C[C@@]21C [HYDROCORTISONE ACETATE] showed an Inhibition of 9.41%. COc1ccccc1N1CCN(CC(O)COc2cccc3ccccc23)CC1 (configuration not stated) [NAFTOPIDIL] was tested, and the Inhibition was 4.28%. Work on Cc1cnc(C(=O)NCCc2ccc(S(=O)(=O)NC(=O)NC3CCCCC3)cc2)cn1 [GLIPIZIDE] yielded an Inhibition of 13.08%. In the case of Cc1c(C(=O)NN2CCCCC2)nn(-c2ccc(Cl)cc2Cl)c1-c1ccc(I)cc1, the Inhibition is reported as 8.26%. Cc1ccc(C)c(OCCCC(C)(C)C(=O)O)c1 [GEMFIBROZIL] showed an Inhibition of 11.1%. Compound CCOC(=O)N1CCC(=C2c3ccc(Cl)cc3CCc3cccnc32)CC1 [LORATADINE] has an Inhibition of 11.88%. COc1ccccc1OCC(O)CN1CCN(CC(=O)Nc2c(C)cccc2C)CC1.Cl.Cl (configuration not stated) [RANOLAZINE HYDROCHLORIDE] gave an Inhibition of 15.16%. Compound CC(=O)CCCCn1cnc2c1c(=O)n(C)c(=O)n2C [LOMIFYLLINE] has an Inhibition of 12.49%. Compound C[C@@H]1CN(CCCn2c3ccccc3c3ccccc32)C[C@H](C)N1.Cl.O has an Inhibition of 5.93%. Cc1ccccc1C(OCCN(C)C)c1ccccc1.Cl (configuration not stated) [ORPHENADRINE HYDROCHLORIDE] gave an Inhibition of 13.17%. C[C@]12CCC(=O)C=C1CC[C@@H]1[C@@H]2[C@@H](O)C[C@@]2(C)[C@H]1CC[C@]2(O)C(=O)CO [HYDROCORTISONE] gave an Inhibition of 7.72%. Cl.O=C1c2c(O)ccc(O)c2C(=O)c2c(NCCNCCO)ccc(NCCNCCO)c21 was tested, and the Inhibition was -9.15%. CC[C@]1(O)C[C@@H]2CN(CCc3c([nH]c4ccccc34)[C@@](C(=O)OC)(c3cc4c(cc3OC)N(C)[C@H]3[C@@](O)(C(N)=O)[C@H](O)[C@]5(CC)C=CCN6CC[C@]43[C@@H]65)C2)C1.O=S(=O)(O)O [VINDESINE SULFATE] was tested, and the Inhibition was 2.71%. Compound CC[C@H](C)C(=O)O[C@H]1CCC=C2C=C[C@H](C)[C@H](CC[C@@H]3C[C@@H](O)CC(=O)O3)[C@H]21 [MEVASTATIN] has an Inhibition of -0.69%. Compound CN(C)[C@@H]1C(=O)C(C(=O)NCN2CCCC2)=C(O)[C@@]2(O)C(O)=C3C(=O)c4c(O)cccc4[C@@](C)(O)C3CC12 (some centres not stated) has an Inhibition of 23.2%. Compound CN(C)CCCSc1ccccc1NC(=O)/C=C/c1ccccc1.Cl.O has an Inhibition of 14.82%. For CCCCc1nc(Cl)c(CO)n1Cc1ccc(-c2ccccc2-c2nnn[n-]2)cc1.[K+] [LOSARTAN POTASSIUM], the Inhibition was -19.73%. COc1cc(C)c(/C=C/C(C)=C/C=C/C(C)=C/C(=O)O)c(C)c1C [ACITRETIN] showed an Inhibition of -32.23%. Compound CN[C@@H]1[C@H](O)[C@H](NC)[C@H]2O[C@@]3(O)C(=O)C[C@@H](C)O[C@H]3O[C@@H]2[C@H]1O.Cl.Cl.Cl.O.O.O has an Inhibition of 11.03%. CCCCC(=O)N(Cc1ccc(-c2ccccc2-c2nnn[nH]2)cc1)[C@H](C(=O)O)C(C)C gave an Inhibition of 14.82%. With C[C@]12C[C@H](O)[C@H]3[C@@H](CCC4=CC(=O)CC[C@@]43C)[C@@H]1CC[C@@H]2C(=O)CO [CORTICOSTERONE] the Inhibition was 12.8%. In the case of CC(=O)S[C@@H]1CC2=CC(=O)CC[C@]2(C)[C@H]2CC[C@@]3(C)[C@@H](CC[C@@]34CCC(=O)O4)[C@H]12 [SPIRONOLACTONE], the Inhibition is reported as 18.37%. In the case of CN1CCC(=C2c3ccccc3CCc3sccc32)CC1.O=C(O)/C=C\C(=O)O, the Inhibition is reported as 4.8%. Work on CC(C)[N+]1(C)C2CCC1CC(OC(=O)C(CO)c1ccccc1)C2.[Br-] (configuration not stated) yielded an Inhibition of 9.02%.
